“And” between values parts separate entries of the source, which are not always exact repeats. Identical values can stand only once. This is part of a sample that, as a whole, favours compounds with a hit. Of some 79,000 tested, about 15% had one in any assay. Some structures have more than one record in an assay (separate samples or runs), and their calls can disagree. The source made the active and inactive calls. Rule as the data show it: active = growth inhibition above about 70%; inactive = the rest.
Tests used:
[1] = NCI Yeast Anticancer Drug Screen. Data for the rad52 strain (AID 147);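 also: 0% = growth of vehicle-treated control cultures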; details: S. cerevisiae rad52 mutant growth inhibition, stronger effect = higher value
In short: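 The repair-mutant yeast strain was incubated with compounds, then growth was read and inhibition derived relative to vehicle.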

[2] = NCI Yeast Anticancer Drug Screen. Data for the wt1 strain (AID 149);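 also: 0% = growth of vehicle-treated wt1 cultures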; details: S. cerevisiae wt1 strain (SPY 50644) growth inhibition, stronger effect = higher value
In short: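 Readout: yeast growth inhibition, normalised to vehicle controls, in the wt1 strain exposed to test compounds.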

[3] = NCI Yeast Anticancer Drug Screen. Data for the rad50EPP+ strain (AID 151);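 also: 0% = growth of vehicle-treated control cultures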; details: S. cerevisiae rad50 mutant strain, stronger effect = higher value
In short: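 Vehicle-normalised growth inhibition; rad50EPP+ yeast strain, altered in DNA damage repair, compound-treated.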

[4] = NCI Yeast Anticancer Drug Screen. Data for the mgt1 strain (AID 153); details: S. cerevisiae mgt1 mutant growth inhibition, stronger effect = higher value
In short: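 Vehicle-normalized growth inhibition is determined in mgt1 yeast, a strain selected for a defined alteration in DNA repair or cell cycle control.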

[5] = NCI Yeast Anticancer Drug Screen. Data for the rad50 strain (AID 155);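 also: 0% = growth of vehicle-only cultures of the same strain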; details: S. cerevisiae rad50 strain growth inhibition, stronger effect = higher value
In short: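 Compounds were tested on a yeast strain with an engineered DNA damage repair alteration; the reported value is growth inhibition normalised to vehicle treatment.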

[6] = NCI Yeast Anticancer Drug Screen. Data for the mec2-1 strain (AID 157); details: S. cerevisiae mec2-1 strain, stronger effect = higher value
In short: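 Mutant yeast (mec2-1) grown with compound; growth inhibition relative to vehicle control reported.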

[7] = NCI Yeast Anticancer Drug Screen. Data for the rad14 strain (AID 159);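 also: 0% = growth of vehicle-treated control cultures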; details: S. cerevisiae rad14 strain growth inhibition, stronger effect = higher value
In short: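 Compound-treated yeast with a defined DNA-repair lesion; growth inhibition normalised to vehicle-treated cultures.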

[8] = NCI Yeast Anticancer Drug Screen. Data for the sgs1 mgt1 strain (AID 161);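 also: 0% = growth of cultures given vehicle only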; details: S. cerevisiae sgs1 mgt1 strain, stronger effect = higher value
In short: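 Compounds are added to genetically altered yeast, and growth is compared with cultures given vehicle alone to give percent inhibition.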

[9] = NCI Yeast Anticancer Drug Screen. Data for the CLN2oe strain (AID 163);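 also: 0% = growth of vehicle-only control cultures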; details: S. cerevisiae CLN2oe strain, stronger effect = higher value
In short: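 Compounds are applied to yeast harbouring a defined cell-cycle control change; reduced growth compared with vehicle-treated controls gives the value.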

[10] = NCI Yeast Anticancer Drug Screen. Data for the cln2 rad14 strain (AID 165);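 also: 0% = growth equal to vehicle treated cultures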; details: S. cerevisiae cln2 rad14 strain, stronger effect = higher value
In short: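 Readout is yeast growth inhibition versus vehicle-treated controls, using a strain with cln2 and rad14 alterations exposed to compound.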

[11] = NCI Yeast Anticancer Drug Screen. Data for the bub3 strain (AID 167); details: S. cerevisiae bub3 mutant strain, stronger effect = higher value
In short: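 Growth of a checkpoint-deficient yeast mutant is measured after compound exposure. Values represent inhibition relative to vehicle.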

[12] = NCI Yeast Anticancer Drug Screen. Data for the wt2 strain (AID 169);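 also: 0% = growth of vehicle-treated yeast cultures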; details: S. cerevisiae wt2 strain growth inhibition, stronger effect = higher value
In short: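 Against vehicle-treated controls, the growth of yeast exposed to each compound was compared, and the inhibition was recorded.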

[13] = NCI Yeast Anticancer Drug Screen. Data for the mlh1 strain (AID 171);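 also: 0% = growth of vehicle-treated control cultures of the same strain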; details: S. cerevisiae mlh1 strain growth inhibition, stronger effect = higher value
In short: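 Measured: yeast growth. Reference: vehicle-treated controls. Organism: strain with a defined alteration affecting DNA damage repair or cell cycle control, treated with compound.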

[14] = NCI Yeast Anticancer Drug Screen. Data for the sgs1 strain (AID 173);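 also: 0% = growth of vehicle-only control cultures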; details: S. cerevisiae sgs1 mutant, stronger effect = higher value
In short: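 Each compound was added to cultures of the altered yeast strain. Growth was recorded, and inhibition was derived by comparison with vehicle controls.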

[15] = NCI Yeast Anticancer Drug Screen. Data for the mlh1 rad18 strain (AID 175); details: S. cerevisiae mlh1 rad18 strain growth inhibition, stronger effect = higher value
In short: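 Genetically defined yeast (DNA repair-deficient) exposed to compounds; growth inhibition determined relative to vehicle.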

[16] = NCI Yeast Anticancer Drug Screen. Data for the rad18 strain (AID 177); details: S. cerevisiae rad18 mutant growth inhibition, stronger effect = higher value
In short: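 Vehicle-treated cultures served as the baseline for scoring compound-induced growth inhibition in DNA-repair-mutant yeast.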

[17] = at 5.0 µM (retest, dose inferred, filed as 0.5)
[18] = at 50.0 µM (retest, dose inferred, filed as 5.0)

Measured: growth inhibition

COc1ccc([N+]2=NC(c3ccc([N+](=O)[O-])cc3)=NN(c3ccccc3)C2)cc1
active: [1]; at 100.0 µM 91% | [2]; at 100.0 µM 94% and 89% | [5]; at 50.0 µM 78.3% and 73.8% | [5]; at 100.0 µM 90% and 88% | [6]; at 50.0 µM 75.2% and 70.8% | [9]; at 100.0 µM 90% and 70% | [11]; [18] 84% and 88% | [11]; at 50.0 µM 90.5% and 91.4% | [12]; at 100.0 µM 93% | [14]; at 100.0 µM 93% and 92% | [15]; at 50.0 µM 87.9% and 86.3% | [16]; at 100.0 µM 90% and 87%
82% (active) and 58% (inactive): [3]; at 100.0 µM
78.8% (active) and 63.6% (inactive): [8]; at 50.0 µM
inactive: [1]; at 1.2 µM -3% and -1% | [1]; at 3.7 µM -1% and 1% | [1]; at 11.0 µM 1% and 2% | [1]; at 33.0 µM 37% and 12% | [2]; at 1.2 µM 1% | [2]; at 3.7 µM 0% | [2]; at 11.0 µM -3% and -5% | [2]; at 33.0 µM 1% and -2% | [3]; at 1.2 µM -10% and -9% | [3]; at 3.7 µM -4% and -5% | [3]; at 11.0 µM 3% and 4% | [3]; at 33.0 µM 32% and 9% | [4]; at 1.2 µM -1% | [4]; at 3.7 µM -2% and -6% | [4]; at 11.0 µM -1% and 2% | [4]; at 33.0 µM 43% and -6% | [5]; at 1.2 µM -6% and -5% | [5]; at 3.7 µM -16% | [5]; [17] 8% and 7% | [5]; at 11.0 µM -17% and -13% | [5]; at 33.0 µM 34% and 11% | [5]; [18] 52% and 31% | [6]; at 1.2 µM -5% and -1% | [6]; at 3.7 µM -5% and -2% | [6]; [17] -10% and -3% | [6]; at 11.0 µM -5% and 1% | [6]; at 33.0 µM 6% and 5% | [6]; [18] 21% and 4% | [7]; at 1.2 µM 2% | [7]; at 3.7 µM 1% | [7]; at 11.0 µM 4% and 2% | [7]; at 33.0 µM 14% and 9% | [8]; [17] 2% and -1% | [8]; [18] 22% and 50% | [9]; at 1.2 µM 0% and 5% | [9]; at 3.7 µM -3% and 0% | [9]; at 11.0 µM -7% and 4% | [9]; at 33.0 µM 21% and 9% | [10]; [17] 5% and -13% | [10]; [18] 48% and 43% | [10]; at 50.0 µM 51% and 38.8% | [11]; at 1.2 µM 5% and 1% | [11]; at 3.7 µM 17% and 4% | [11]; [17] 15% and 17% | [11]; at 11.0 µM 17% and 9% | [11]; at 33.0 µM 35% and 5% | [12]; at 1.2 µM 0% and 1% | [12]; at 3.7 µM -1% | [12]; at 11.0 µM -2% | [12]; at 33.0 µM 27% and 7% | [13]; at 1.2 µM 0% | [13]; at 3.7 µM -2% and -3% | [13]; at 11.0 µM -1% and -3% | [13]; at 33.0 µM 14% and 16% | [14]; at 1.2 µM -2% and -3% | [14]; at 3.7 µM 3% and -1% | [14]; at 11.0 µM 8% | [14]; at 33.0 µM 48% and 42% | [15]; [17] 4% and 9% | [15]; [18] 67% and 51% | [16]; at 1.2 µM -8% and -5% | [16]; at 3.7 µM -2% and -3% | [16]; at 11.0 µM 12% and 15% | [16]; at 33.0 µM 34% and 33%
92% (active) and 50% (inactive): [6]; at 100.0 µM
92% (active) and 59% (inactive): [13]; at 100.0 µM
90% (active) and 56% (inactive): [11]; at 100.0 µM
93% (active) and 41% (inactive): [4]; at 100.0 µM
91% (active) and 63% (inactive): [7]; at 100.0 µM
